Screening results from PubChem.
AmpC inh detg = AmpC beta-lactamase inhibition with detergent present; P00811; AmpC hydrolysis of nitrocefin, absorbance 480 nm, 0.01% Triton; Potency, µM (highest dose often 114 µM), for the others: at the highest dose activity change, negative = inhibition, hits mostly inhibitors; 0.041% of 370,000 active; AID 485294;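 note: 0% = no-compound wells and -100% = no-enzyme wells; nearly all actives have a fitted effect of over 25% in size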
Target sequence (P00811 whole entry, looked up): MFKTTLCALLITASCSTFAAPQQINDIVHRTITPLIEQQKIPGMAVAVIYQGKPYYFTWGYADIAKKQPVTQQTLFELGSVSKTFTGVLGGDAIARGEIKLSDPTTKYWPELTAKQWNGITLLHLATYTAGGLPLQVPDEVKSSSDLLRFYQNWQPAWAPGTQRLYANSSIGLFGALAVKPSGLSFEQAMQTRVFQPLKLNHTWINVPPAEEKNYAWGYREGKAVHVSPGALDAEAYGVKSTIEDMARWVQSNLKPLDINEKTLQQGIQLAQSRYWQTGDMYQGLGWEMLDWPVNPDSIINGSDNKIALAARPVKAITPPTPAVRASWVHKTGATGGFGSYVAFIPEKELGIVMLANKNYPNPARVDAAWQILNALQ
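AmpC (5.3 nM in the dispensed reagent) in 20 mM phosphate pH 7.0 with 0.01% (detergent screen) or 0.0001% Triton X-100 was preincubated with compounds for 15 min at room temperature. Nitrocefin was then added from an 800 uM solution, and hydrolysis was followed at 480 nm.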
Sm TGR block = inhibitors of Schistosoma mansoni thioredoxin glutathione reductase; Q962Y6; purified TGR, DTNB reduction, TNB absorbance 405 nm; Potency, µM (doses to about 114 µM), for inactives: at the highest dose activity change, negative = inhibition, most hits filed as inhibitors; 3% of 360,000 active; AID 485364; note: nearly all actives have a fitted effect of over 60% in size
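Kinetic colorimetric format: TGR-catalysed, NADPH-driven DTNB reduction monitored via TNB absorbance. Enzyme dispensed at 20 nM; compound exposure 15 min at room temperature before reaction start.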
AmpC no deterg = AmpC beta-lactamase inhibition without detergent; P00811; AmpC nitrocefin hydrolysis, absorbance 480 nm, 0.0001% Triton; Potency, µM (titrated, usually from 57.1 µM), for the others: at the highest dose activity change, negative = inhibition, actives largely listed as inhibitors; 0.52% of 330,000 active;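 note: plate controls were no compound for no effect and no enzyme for full effect; nearly all actives have a fitted effect of over 20% in size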
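AmpC (5.3 nM in the dispensed reagent) in 20 mM phosphate pH 7.0 with 0.01% (detergent screen) or 0.0001% Triton X-100 was preincubated with compounds for 15 min at room temperature. Nitrocefin was then added from an 800 uM solution, and hydrolysis was followed at 480 nm.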
Starred values were filed as active, the others as inactive; ? = inconclusive; . = no result given; [ ] = dose if it differs, or a comment. A selection: hits, their analogues and other compounds. The true share with any hit is near 3.3%. Calls come from the whole dose curve; as a rule, active = well fitted curve in the direction sought with a large enough effect; inconclusive = small, poorly fitted or top-dose-only effect, or another doubt; inactive = no such curve, though single readings can be large; an effect the other way counts as inactive or inconclusive. Unless noted, % is set by controls: 0 for no effect and ±100 for the full control effect; potency is the fitted concentration of half-maximal effect.

SMILES | AmpC inh detg | Sm TGR block | AmpC no deterg
Cc1cc(C)c(S(=O)(=O)NCCc2ccccc2)c(C)c1 | -5.6% | 1.0%[57.1 µM] | -19.0%
Cn1c(/C(C#N)=C/c2ccccc2Br)nc2ccccc21 | 1.5% | -15.7% | .
O=C(c1ccc2c(c1)N(Cc1cccc(Cl)c1)C(=O)c1ccccc1S2(=O)=O)N1CCC(Cc2ccccc2)CC1 | 10.4% | 2.7% | .
CCOC(=O)n1c(=O)oc2ccc(Cl)cc21 | -0.2% | 0.0% | -11.4%
CCOC(=O)c1c(C)[nH]c(C)c1S(=O)(=O)N1CCCC(C(=O)Nc2cccc(CC)c2)C1 (stereo not drawn) | 0.9% | 3.0% | .
COc1ccc(-n2ccn(Cc3ccccc3C)c(=O)c2=O)cc1 | 24.5% | 7.4% | .
CCn1c(C)c(CS(=O)(=O)c2ccccc2)[nH]c1=O | -6.4% | 0.0282µM* | -18.2%
Cc1ccc(NC(=O)[C@@H](c2ccccc2)N2Cc3ccccc3C2=O)cc1F | -9.7% | 1.6% | .
Cc1ccc(-n2cnc3cc(C(=O)NCc4ccc(F)cc4)ccc32)c(C)c1 | 3.6% | 4.5% | .
COc1cc(CN2CCC(n3nccc3NC(=O)C3CC3)CC2)cc(OC)c1 | -7.7% | 3.0% | -6.8%
Cc1oc2c(c1C(=O)Nc1ccc(Cl)cc1F)C1=NCCN1C=N2 | 22.1% | 1.4% | .
COc1ccc(CCNC(=O)CCCn2c(=O)c3ccccc3n(CC(=O)Nc3ccccc3C)c2=O)cc1OC | 16.3% | -8.3% | .
O=C(Nc1nnc(Cc2c[nH]c3ccccc23)s1)c1ccc(Cl)cc1Cl | ? | 0.9% | -27.7%
CC(=O)c1ccc(NC(=S)Nc2ccc(N3CCOCC3)cc2)cc1 | 3.9% | 44.7µM* | -17.3%
COc1ccc(C2=NN(C(=O)CSc3cn(C)c4ccccc34)C(c3ccc(OC)cc3)C2)cc1 (stereo not drawn) | ? | 1.4% | 1.58µM*
COc1ccc(N2CCN(c3ccc(-c4nc(-c5ccccc5C)no4)cc3[N+](=O)[O-])CC2)cc1 | -3.0% | -4.3% | .
CCOc1cc(C=C(C#N)C#N)ccc1Oc1ccc([N+](=O)[O-])cn1 | 1.8% | . | -37.4%
O=C(NC(=S)Nc1ccc(N2CCOCC2)cc1)c1cccc(Cl)c1 | -5.0% | 22.4µM* | -9.1%
COc1ccc(OC)c(CNC(=O)C2CCN(c3nc4ccccc4nc3C(F)(F)F)CC2)c1 | 4.3% | 12.1% | .
CSC1=NC(C)(C)C=C(/C=C/c2ccc(Cl)cc2)N1 | 6.7% | 5.01µM* | 21.3%
N#CC1=C(N)C(C#N)(C#N)C(c2ccc[nH]2)C2CCCC=C12 (stereo not drawn) | -12.6% | 15.8µM* | -34.0%
CCOC(=O)c1ccc(NC(=O)C2=C(C)C(=O)OC23CCCCCC3)cc1 | -1.9% | -0.3% | .
O=c1c2oc3ccccc3c2n(Cc2ccccc2F)c(=O)n1Cc1ccc2c(c1)OCO2 | 0.2% | 10.8% | .
CC1(C)Cc2c(C#N)c(N3CCN(C(=O)c4ccco4)CC3)nc(-c3ccco3)c2CS1 | 3.9% | 2.82µM* | 57.2%
Cc1nn(C(C)C(=O)c2cccc(Cl)c2)c(C)c1[N+](=O)[O-] (stereo not drawn) | -5.6% | 10.7% | -10.6%
SMILES | AmpC inh detg | Sm TGR block | AmpC no deterg
O=C(NCC1CCCO1)c1cc2ccccc2cc1O (stereo not drawn) | -5.9% | -18.4% | -16.3%
CC(=O)c1ccc(NC(=O)c2ccc3c(c2)nnn3C2CCCC2)cc1 | 3.2% | 7.6% | .
COc1cc(/C=C/C(=O)OCC(=O)NC(=O)NCc2ccco2)ccc1OC(F)F | . | . | 20µM*
COc1ccc(N2C3=C(CC4=C2CC(C)(C)CC4=O)C(=O)CC(C)(C)C3)cc1 | 4.6% | ? | 25.2%
O=S(=O)(Nc1ccc(-c2ccc(N3CCCC3)nn2)cc1)c1cc(F)ccc1F | 12.4% | -6.0% | .
CCOC(=O)CSC1=NC(=O)/C(=C\c2ccc(OC(C)=O)cc2)S1 | 0.9% | 8.91µM* | -19.9%
Fc1ccccc1N1CCN(c2ncnc3onc(-c4cccc(Cl)c4)c23)CC1 | -1.1% | 0.1% | .
COC(=O)c1ccc2c(=O)n(CCCCCC(=O)N3CCN(c4cccc(C)c4C)CC3)c(=O)[nH]c2c1 | 8.3% | 3.6% | .
CN1C(=O)/C(=C/c2ccc(O)c([N+](=O)[O-])c2)N(C)C1=S | -6.2% | . | -24.0%
Cc1cc2cc(C(c3nnnn3Cc3ccco3)N3CCc4ccccc4C3)c(=O)[nH]c2cc1C (stereo not drawn) | -1.8% | 3.55µM* | -20.8%
Cc1c(Cl)cnn1CC(=O)NC1C(=O)N2C(C(=O)O)=C(CSc3nnnn3C)CSC12 (stereo not drawn) | -1.4% | 15.8µM* | -14.8%
COc1ccc(N2C(=O)C(Cl)=C(Nc3ccccc3O)C2=O)cc1 | -9.0% | 39.8µM* | -42.6%
CN(Cc1ccc(F)cc1)S(=O)(=O)c1nnc(NC(=O)c2ccc(F)cc2)s1 | 1.2% | 5.5% | .
CC(C)(C)OC(=O)CN1C(=O)S/C(=C\c2ccc(-c3cccc(C(=O)O)c3)o2)C1=O | -9.0% | 28.4% | -22.8%
Oc1cccc(/C=N/N(Cc2ccccc2)c2ccccc2)c1 | -4.9% | 9.0% | -35.2%
NC(=O)c1nsc(C(=O)N(c2cccc(F)c2)C(C(=O)NC2CCCC2)c2ccc(O)cc2)c1N (stereo not drawn) | 4.3% | -22.0% | -27.7%
C/C(=N\Nc1ccccc1)c1cccc(N)c1 | -4.7% | ? | -23.1%
O=C(CSc1nc2scc(-c3ccco3)c2c(=O)n1-c1ccccc1)NCC1CCCO1 (stereo not drawn) | -16.5% | 3.16µM* | 37.4%
COc1ccc(OC)c(NC(=O)C2Cc3ccccc3CN2S(=O)(=O)c2ccc(F)cc2)c1 (stereo not drawn) | -3.5% | 4.5% | .
COc1cccc(NC(=O)c2cc(-c3ccc(C)o3)nc3ccccc23)c1 | 5.3% | 35.5µM* | -26.5%
COc1ccc(CNC(=O)c2ccc(CS(=O)(=O)c3ccccc3OC)o2)cc1 | 6.2% | 9.3% | .
O=c1c(O[C@@H]2O[C@H](CO)[C@H](O)[C@H](O)[C@H]2O)c(-c2ccc(O)c(O)c2)oc2cc(O)cc(O)c12 | 7.8% | 17.5% | -15.4%
CCc1ccc(NC(=O)CSC2=Nc3ccccc3C3=NC(CCC(=O)NCc4cccs4)C(=O)N23)cc1 (stereo not drawn) | 5.2% | 7.7% | .
CC(=O)Nc1ccc(NC(=O)c2ccc(-c3ccc([N+](=O)[O-])cc3)o2)cc1 | -6.1% | -13.6% | -16.2%
CC1CC(=O)C2=C(C1)Nc1ncnn1C2c1ccccc1 (stereo not drawn) | 2.1% | 16.5% | -18.2%
SMILES | AmpC inh detg | Sm TGR block | AmpC no deterg
O=C(CN(Cc1ccco1)C(=O)c1ccccc1F)Nc1ccccc1C(F)(F)F | ? | -19.7% | -12.2%
COc1cc(C2C(C(=O)c3cccs3)=C(O)C(=O)N2c2cc(C)on2)ccc1O (stereo not drawn) | ? | -11.6% | -26.9%
N/C(COc1ccccc1)=N\NS(=O)(=O)c1ccccc1 | 1.3% | 1.8% | 0.159µM*
COCCCn1c2nc3ccccc3nc2c2c(=O)n(-c3ccccc3OC)cnc21 | 1.3% | 3.2% | -10.7%
S=c1[nH]nc(-c2cccc(Cl)c2)n1/N=C/c1ccco1 | 12.3% | 39.8µM* | -42.1%
COc1ccc(CN2CCSCC2)cc1C | 0.1% | -1.0% | -0.3%
O=C(/C=C/c1ccco1)c1cccnc1 | -9.7% | 12.6µM* | -14.9%
C=CCn1c(SCC(=O)Nc2sccc2C(N)=O)nc2sc(C)c(C)c2c1=O | -2.5% | 39.8µM* | -13.5%
C=CCn1c(Cc2c(C)[nH]c3ccccc23)nnc1SCC(=O)NCc1ccc(F)cc1 | -6.8% | 31.6µM* | 32.9%
COc1ccc(S(=O)(=O)NCCSCc2ccco2)cc1OC | 1.4% | 11.2µM* | -27.1%
Cc1ccc(-n2nc(C)c(NC(=O)CCl)c2C)cc1C | ? | 22.4µM* | -5.4%
